Source: PubChem BioAssay (NCI)
About 79,000 compounds went through this panel and 15% of them were active in at least one assay; those are over-represented in the sample as a whole. Rule as the data show it: active = growth inhibition above about 70%; inactive = the rest.

How the values were obtained:
[1] = NCI Yeast Anticancer Drug Screen. Data for the rad50 strain (AID 155);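 also: 0% = growth of vehicle-only cultures of the same strain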; settings: S. cerevisiae rad50 strain growth inhibition; at 50.0 µM; stronger effect = higher value
Outline: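 Yeast carrying a defined DNA repair defect were exposed to test compounds, and growth was compared with vehicle-treated controls to give percent inhibition.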

[2] = NCI Yeast Anticancer Drug Screen. Data for the mec2-1 strain (AID 157); settings: S. cerevisiae mec2-1 strain, at 50.0 µM, stronger effect = higher value
Outline: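 Yeast mec2-1 mutant treated with compound. Readout: growth inhibition vs vehicle controls.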

[3] = NCI Yeast Anticancer Drug Screen. Data for the sgs1 mgt1 strain (AID 161);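 also: 0% = growth of cultures given vehicle only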; settings: S. cerevisiae sgs1 mgt1 strain, at 50.0 µM, stronger effect = higher value
Outline: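 Read-out: growth inhibition vs vehicle controls. Cells: mutant yeast strain deficient in DNA damage repair.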

[4] = NCI Yeast Anticancer Drug Screen. Data for the cln2 rad14 strain (AID 165);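 also: 0% = growth equal to vehicle treated cultures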; settings: S. cerevisiae cln2 rad14 strain, at 50.0 µM, stronger effect = higher value
Outline: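 cln2 rad14 yeast strain; compound exposure; growth inhibition read vs vehicle controls.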

[5] = NCI Yeast Anticancer Drug Screen. Data for the bub3 strain (AID 167); settings: S. cerevisiae bub3 mutant strain, at 50.0 µM, stronger effect = higher value
Outline: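 Compounds were applied to a genetically altered yeast strain carrying a cell-cycle control defect. Growth inhibition was scored against vehicle-treated controls.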

[6] = NCI Yeast Anticancer Drug Screen. Data for the mlh1 rad18 strain (AID 175); settings: S. cerevisiae mlh1 rad18 strain growth inhibition; at 50.0 µM; stronger effect = higher value
Outline: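 Yeast w/ defined DNA-repair lesions; compound exposure; growth vs vehicle controls → % inhibition.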

Measured: growth inhibition

CC(=O)O/C1=C\CCCCCCCCCC1
inactive: [1] 6.95% | [2] -27.5% | [3] 28.3% | [4] 18.9% | [5] 13.5% | [6] -1.45%

CN(/N=C1\C(=O)Nc2ccccc21)c1ccccc1
inactive: [1] 4.65% | [2] -3.15% | [3] 13.6% | [4] -37.9% | [5] 3.85% | [6] 17.6%

C(=Nc1cccc2ccccc12)Nc1cccc2ccccc12
inactive: [1] -10.9% | [2] -38.7% | [3] -5.8% | [4] -6.7% | [5] -48.8% | [6] 1.25%

O=C1c2ccccc2OC(Cl)(c2ccccc2)C1Cl (configuration not stated)
inactive: [1] -15.1% | [2] -2.4% | [3] -7.5% | [4] -21.8% | [5] 22.7% | [6] 2%

NC(=O)N/N=C/c1ccc2c(c1)OCO2
inactive: [1] 20.1% | [2] -7.9% | [3] 0% | [4] 8.45% | [5] -0.15% | [6] 13.8%

COc1ccc(Cc2coc3ccccc3c2=O)cc1
inactive: [1] 13.1% | [2] 7.35% | [3] 13.7% | [4] 4.85% | [5] 25.2% | [6] 9.4%

CCCN=C1NS(=O)(=O)c2ccccc21
inactive: [1] 8.35% | [2] -14.8% | [3] -15.3% | [4] -11.8% | [5] -7.55% | [6] -7.7%

Cc1cc2ccccc2c[n+]1CC(=O)c1ccc([N+](=O)[O-])cc1
inactive: [1] -4.1% | [2] 32.1% | [3] 62% | [4] -1.85% | [5] 7.35% | [6] 51.7%

c1ccc(-c2cc(-c3ccccc3)c(-c3ccccc3)c(-c3ccccc3)c2)cc1
inactive: [1] 32.1% | [2] 10.1% | [3] 19.4% | [4] 12.4% | [5] -4.1% | [6] 13%

O=C(OC1OC(COCc2ccccc2)C(OCc2ccccc2)C1OCc1ccccc1)c1ccc([N+](=O)[O-])cc1 (configuration not stated)
inactive: [1] 25.2% | [2] -12.2% | [3] 16.2% | [4] -26.1% | [5] -5.3% | [6] -1.35%

Nc1ccccc1N=Cc1cc(F)ccc1[N+](=O)[O-]
inactive: [1] 0.05% | [2] 4.4% | [3] 28.2% | [4] -48.9% | [5] 4.4% | [6] 1.35%

COc1ccc(N2C(=O)C3c4[nH]c5ccccc5c4C4CCCCCCCCCCC4C3C2=O)cc1 (configuration not stated)
inactive: [1] 9.95% | [2] -19.6% | [3] -3.2% | [4] -65.3% | [5] -26.4% | [6] -4.2%

COc1ccc(C(O)c2cc(C(F)(F)F)cc(C(F)(F)F)c2)cc1OC (configuration not stated)
inactive: [1] 9.2% | [2] -11.6% | [3] 11.2% | [4] 8.2% | [5] 22.9% | [6] 14.3%

N#Cc1c(-c2ccccc2)cc(-c2ccc(N)cc2)[nH]c1=O
inactive: [1] 26.5% | [2] 3.65% | [3] 13.2% | [4] 33.4% | [5] 11.6% | [6] 20.3%

CCC(C)OC(=O)/C(Br)=C1/OC(=O)c2ccccc2-c2ccccc21 (configuration not stated)
inactive: [1] -1.55% | [2] -15.8% | [3] -0.35% | [4] -13.4% | [5] -42.5% | [6] -7.2%

N=C(N)n1[nH]c2c(c1=O)CCCC2
inactive: [1] 5.6% | [2] 6.75% | [3] -12.1% | [4] 6.25% | [5] 2.85% | [6] -19.4%

COc1ccc(/C(Cl)=C(\C=O)c2ccc(Cl)c(Cl)c2)cc1OC
inactive: [1] 28.1% | [2] 11.2% | [3] 27.5% | [4] -34.6% | [5] 0.7% | [6] 43.1%

NC(=NC1CCCCC1)/N=C(/N)Nc1ccc(Cl)cc1
inactive: [1] 26.8% | [2] 0.2% | [3] 5% | [4] -29.6% | [5] 4.7% | [6] 14.4%

CC(C)C(=O)OCCCc1ccccc1
inactive: [1] 11.7% | [2] -5.3% | [3] 1.8% | [4] 7.45% | [5] 21.5% | [6] 12.8%

COC(=O)c1nc(N)[nH]c(=O)c1-c1ccc(Cl)cc1
inactive: [1] -9.5% | [2] -21.9% | [3] -10.9% | [4] 14.8% | [5] -12.7% | [6] -47.8%

COc1ccc(CC2COC(=O)[C@@H]2Cc2ccc(O)cc2)cc1OC (some centres not stated)
inactive: [1] -32.9% | [2] -43.5% | [3] -14.1% | [4] -2.85% | [5] 4% | [6] -7.55%

CC(=O)NC(Cc1ccccc1)/C(C)=N\O (configuration not stated)
inactive: [1] -3.15% | [2] -2.05% | [3] -2.65% | [4] -15.2% | [5] 5.25% | [6] 4.8%

CCOC(=O)c1[nH]cc(C)c1-c1c[nH]c2ccccc12
inactive: [1] 31% | [2] 27.6% | [3] 20.4% | [4] 19.7% | [5] -4.05% | [6] 41.2%

O=c1[nH]c(=O)n(C2OC(CO)C(O)C2O)cc1Oc1ccccc1 (configuration not stated)
inactive: [1] 7.8% | [2] 2.9% | [3] 4.2% | [4] 12.4% | [5] -0.4% | [6] -13.8%

CC(C)(C)CC(C)(C)c1ccc2c(c1)NC(C1Nc3cc(C(C)(C)CC(C)(C)C)ccc3O1)O2 (configuration not stated)
inactive: [1] 8.05% | [2] -5.8% | [3] -4.55% | [4] -4.4% | [5] -2.6% | [6] 10.8%

CC1=CC(=O)C2CC1C2(C)C (configuration not stated)
inactive: [1] 6.55% | [2] -0.5% | [3] 0.5% | [4] 4.75% | [5] 4.6% | [6] -5.2%

COc1ccc(/C=C/C2=CC(=O)CC(c3ccc(OC)c(OC)c3)C2)cc1OC (configuration not stated)
inactive: [1] 13.2% | [2] 5.35% | [3] 16.5% | [4] -35.6% | [5] 31.2% | [6] 9.35%

OCC(O)C(O)C(O)C(O)C(OCc1ccccc1)OCc1ccccc1 (configuration not stated)
inactive: [1] 11.3% | [2] 7.55% | [3] -23.6% | [4] -12.7% | [5] 5.1% | [6] 9.85%

Cc1ccc(C(=O)N(C(C)C)C(C)C)cc1N=NN(C)C
inactive: [1] -10% | [2] -30.6% | [3] -31.1% | [4] 12.2% | [5] -20.6% | [6] -23.7%

c1ccc(C(c2ccc3c(c2)CCCC3)C(c2ccccc2)(c2ccccc2)c2ccccc2)cc1 (configuration not stated)
inactive: [1] -0.05% | [2] -0.05% | [3] 4.7% | [4] 16.5% | [5] -3.65% | [6] 25.4%

S=C1CC(c2ccccc2)Sc2cc(Cl)ccc2N1 (configuration not stated)
inactive: [1] -15.5% | [2] -4.35% | [3] 4.9% | [4] 15.6% | [5] -2.45% | [6] -2.95%

Cc1cn(C2CC(O)C(CO)O2)c(=O)nc1NCC12CC3CC(CC(C3)C1)C2 (configuration not stated)
inactive: [1] -1.7% | [2] 11.8% | [3] -1.1% | [4] -1.1% | [5] -0.8% | [6] -2.25%

Cc1cccc(Cl)c1N=Nc1c(N)nc(N)[nH]c1=O
inactive: [1] 15.8% | [2] -20.8% | [3] -5.1% | [4] -4.8% | [5] -0.35% | [6] -0.5%

CC(C)(C)N(C/C=C/CN(Cc1ccccc1)Cc1ccccc1)C(C)(C)C
inactive: [1] 32.8% | [2] 16.2% | [3] 25.6% | [4] 10.8% | [5] 19.8% | [6] 22.7%

Nc1cc(S(=O)(=O)O)cc2cccc(S(=O)(=O)O)c12
inactive: [1] 7% | [2] -7.7% | [3] 0.35% | [4] -20.6% | [5] 25.2% | [6] 30.8%

Cc1nn(-c2ccccc2)c2oc3ccccc3c(=O)c12
inactive: [1] -25.6% | [2] -7.4% | [3] -35.5% | [4] -29.5% | [5] -20.9% | [6] -31.1%

CC/C(=C\c1ccc(OC)cc1)c1ccc(OC)cc1
inactive: [1] -16.1% | [2] -31.1% | [3] 7.05% | [4] 4.75% | [5] 1.75% | [6] -5.05%
